Experimental data from PubChem BioAssay AID1159580 (chemical genetic matrix, 2015).
The whole screen tested about 5,500 compounds, of which about 2,000 (36%) were called active. Inconclusive results (about 18%) are left out. No stated cut-off is given here; in the data, active means normalized growth mostly below about 0.91 (no sharp cut-off); inconclusive means no clear call, values can overlap the other calls; inactive means mostly above about 0.92. This is one part of the list.

Experiment: chemical genetic growth profiling, strain panel (AID 1159580);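 further: tested at 20 µM; growth read once vehicle control cultures reached saturation at 30 °C; 1 = growth at the plate median or of vehicle wells; lower values mean less growth of the strain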
Details: growth OD

Measured: normalized growth

COc1cc(N)c(Cl)cc1C(=O)NC1CCN(Cc2ccccc2)CC1
inactive: S. cerevisiae deletion strains, locus YJR043C, strain POL32, hits give low values 0.985 | S. cerevisiae deletion strains, locus YJR075W, strain HOC1, hits give low values 0.978 | S. cerevisiae deletion strains, locus YKL009W, strain mrt4, hits give low values 0.993 | S. cerevisiae deletion strains, locus YKL068W, hits give low values 0.974 | S. cerevisiae deletion strains, locus YKL085W, strain MDH1 (second series), hits give low values 0.995 | S. cerevisiae deletion strains, locus YKL085W, strain MDH1, hits give low values 0.995 | S. cerevisiae deletion strains, locus YKL160W, strain elf1, hits give low values 0.991 | S. cerevisiae deletion strains, locus YKL190W, strain CNB1, hits give low values 0.992 | S. cerevisiae deletion strains, locus YKR001C, strain vps1, hits give low values 1 | S. cerevisiae deletion strains, locus YKR026C, strain gcn3, hits give low values 0.988 | S. cerevisiae deletion strains, locus YKR091W, strain srl3, hits give low values 0.993 | S. cerevisiae deletion strains, locus YLL001W, strain dnm1, hits give low values 0.99 | S. cerevisiae deletion strains, locus YLL026W, hits give low values 0.997 | S. cerevisiae deletion strains, locus YLL041C, strain sdh2, hits give low values 0.996 | S. cerevisiae deletion strains, locus YLR027C, strain aat2, hits give low values 1 | S. cerevisiae deletion strains, locus YLR039C, strain RIC1, hits give low values 0.997 | S. cerevisiae deletion strains, locus YLR058C, strain SHM2, hits give low values 0.988 | S. cerevisiae deletion strains, locus YLR102C, strain apc9, hits give low values 0.994 | S. cerevisiae deletion strains, locus YLR221C, strain rsa3, hits give low values 0.996 | S. cerevisiae deletion strains, locus YLR258W, strain gsy2, hits give low values 0.994 | S. cerevisiae deletion strains, locus YLR262C, strain YPT6 (second series), hits give low values 1.01 | S. cerevisiae deletion strains, locus YLR262C, strain YPT6, hits give low values 0.969 | S. cerevisiae deletion strains, locus YLR268W, strain sec22, hits give low values 0.935 | S. cerevisiae deletion strains, locus YLR320W, strain mms22, hits give low values 1.01 | S. cerevisiae deletion strains, locus YLR330W, strain CHS5, hits give low values 0.993 | S. cerevisiae deletion strains, locus YLR342W, strain FKS1 (second series), hits give low values 1.05 | S. cerevisiae deletion strains, locus YLR342W, strain FKS1, hits give low values 0.999 | S. cerevisiae deletion strains, locus YLR357W, strain rsc2, hits give low values 1.02 | S. cerevisiae deletion strains, locus YLR370C, strain arc18, hits give low values 0.998 | S. cerevisiae deletion strains, locus YLR371W, strain rom2, hits give low values 0.989 | S. cerevisiae deletion strains, locus YLR384C, strain iki3, hits give low values 0.993 | S. cerevisiae deletion strains, locus YLR418C, strain cdc73, hits give low values 0.968 | S. cerevisiae deletion strains, locus YML016C, strain PPZ1, hits give low values 1 | S. cerevisiae deletion strains, locus YML032C, strain rad52, hits give low values 0.969 | S. cerevisiae deletion strains, locus YML120C, strain ndi1, hits give low values 0.993 | S. cerevisiae deletion strains, locus YML124C, strain tub3, hits give low values 0.996 | S. cerevisiae deletion strains, locus YMR058W, strain fet3, hits give low values 1 | S. cerevisiae deletion strains, locus YMR078C, strain ctf18, hits give low values 0.986 | S. cerevisiae deletion strains, locus YMR125W, strain sto1, hits give low values 0.988 | S. cerevisiae deletion strains, locus YMR129W, hits give low values 1 | S. cerevisiae deletion strains, locus YMR205C, strain PFK2, hits give low values 0.997 | S. cerevisiae deletion strains, locus YMR223W, strain ubp8, hits give low values 1.04 | S. cerevisiae deletion strains, locus YMR231W, strain pep5, hits give low values 0.985 | S. cerevisiae deletion strains, locus YMR263W, strain SAP30, hits give low values 0.978 | S. cerevisiae deletion strains, locus YMR307W, strain GAS1, hits give low values 1.09 | S. cerevisiae deletion strains, locus YNL067W, strain RPL9B, hits give low values 0.969 | S. cerevisiae deletion strains, locus YNL071W, strain lat1, hits give low values 0.997 | S. cerevisiae deletion strains, locus YNL128W, strain TEP1, hits give low values 0.984 | S. cerevisiae deletion strains, locus YNL153C, strain GIM3, hits give low values 0.985 | S. cerevisiae deletion strains, locus YNL209W, strain ssb2, hits give low values 1.01 | S. cerevisiae deletion strains, locus YNL233W, strain BNI4, hits give low values 0.99 | S. cerevisiae deletion strains, locus YNL248C, strain rpa49, hits give low values 0.991 | S. cerevisiae deletion strains, locus YNL250W, strain rad50, hits give low values 1 | S. cerevisiae deletion strains, locus YNL271C, strain bni1, hits give low values 0.995 | S. cerevisiae deletion strains, locus YNL298W, strain CLA4, hits give low values 0.974 | S. cerevisiae deletion strains, locus YNL307C, strain MCK1, hits give low values 0.977 | S. cerevisiae deletion strains, locus YNL322C, strain KRE1 (second series), hits give low values 0.994 | S. cerevisiae deletion strains, locus YNL322C, strain KRE1, hits give low values 0.991 | S. cerevisiae deletion strains, locus YNR049C, strain mso1, hits give low values 0.997 | S. cerevisiae deletion strains, locus YNR052C, strain pop2, hits give low values 0.993 | S. cerevisiae deletion strains, locus YOL006C, strain TOP1, hits give low values 0.933 | S. cerevisiae deletion strains, locus YOL012C, strain htz1 1.69 | S. cerevisiae deletion strains, locus YOL147C, strain pex11, hits give low values 0.996 | S. cerevisiae deletion strains, locus YOR001W, strain rrp6, hits give low values 0.996 | S. cerevisiae deletion strains, locus YOR061W, strain CKA2, hits give low values 0.994 | S. cerevisiae deletion strains, locus YOR069W, strain VPS5, hits give low values 0.989 | S. cerevisiae deletion strains, locus YOR070C, strain gyp1, hits give low values 0.997 | S. cerevisiae deletion strains, locus YOR080W, strain dia2, hits give low values 1.01 | S. cerevisiae deletion strains, locus YOR083W, strain WHI5, hits give low values 1 | S. cerevisiae deletion strains, locus YOR106W, strain vam3, hits give low values 1 | S. cerevisiae deletion strains, locus YOR136W, strain idh2, hits give low values 0.996 | S. cerevisiae deletion strains, locus YOR144C, strain elg1, hits give low values 0.982 | S. cerevisiae deletion strains, locus YOR184W, strain ser1, hits give low values 0.965 | S. cerevisiae deletion strains, locus YOR265W, strain rbl2, hits give low values 0.998 | S. cerevisiae deletion strains, locus YOR270C, strain vph1, hits give low values 1.02 | S. cerevisiae deletion strains, locus YOR290C, strain snf2, hits give low values 0.984 | S. cerevisiae deletion strains, locus YOR316C, strain cot1, hits give low values 0.963 | S. cerevisiae deletion strains, locus YPL051W, strain arl3, hits give low values 0.993 | S. cerevisiae deletion strains, locus YPL055C, strain LGE1, hits give low values 0.976 | S. cerevisiae deletion strains, locus YPL078C, strain atp4, hits give low values 0.995 | S. cerevisiae deletion strains, locus YPL106C, strain sse1, hits give low values 0.99 | S. cerevisiae deletion strains, locus YPL240C, strain hsp82, hits give low values 0.999 | S. cerevisiae deletion strains, locus YPL241C, strain CIN2, hits give low values 0.998 | S. cerevisiae deletion strains, locus YPR119W, strain clb2, hits give low values 0.985 | S. cerevisiae deletion strains, locus YPR141C, strain kar3, hits give low values 0.986 | S. cerevisiae deletion strains, locus YPR163C, strain tif3, hits give low values 0.986 | S. cerevisiae deletion strains, locus YPR167C, strain met16, hits give low values 0.983 | S. cerevisiae deletion strains, strain wtn01, hits give low values 0.949 | S. cerevisiae strains, strain wild type, hits give low values 1
